F-actin modifier: modifiers of F-actin cytoskeleton organization, primary screen, imaging, HUVEC, phalloidin staining, high-content imaging; HUVEC TNFa F-actin phalloidin imaging; inhibition, % at 2 µM; actives 0.18% (n = 91,000);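 active means inhibition above the batch mean plus 3 SD and confirmed as a hit by visual image inspection, cut at about 30% in these data, passing the limit was not always enough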
TNFa cytotox: cytotoxicity in TNFa-stimulated HUVEC, primary screen, cytotoxicity control for VCAM1 expression modulator project, imaging, Hoechst nuclei count | HUVEC TNFalpha-stimulated, Hoechst cell count | cell count reduction, % at 2 µM | actives 0.17% (n = 93,000) | AID 848, 2007;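 active means cell count reduction exceeding the screen mean by over 5 SD, scaled to untreated wells per plate, cut at about 78% in these data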;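 further: cells counted after 24 h of TNF alpha exposure following the 1 h pretreatment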
VCAM1 TNFa inh: inhibitors of TNFa-induced VCAM1 expression, primary screen, imaging, HUVEC, TNFa stimulus, immunofluorescence; HUVEC TNFa-induced VCAM-1 immunofluorescence, high-content imaging; inhibition, % at 2 µM; actives 0.48% (n = 95,000); AID 802, 2007;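 active means inhibition above the batch mean plus 3 SD, with images confirmed as a hit by eye, cut at about 37% in these data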;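 further: 0% = TNF-stimulated DMSO wells and 100% = unstimulated control wells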
E-sel TNF inh: E-selectin induction blockers in HUVEC – imaging, immunofluorescence, high content, primary screen. HUVEC TNFa-induced E-selectin immunofluorescence. inhibition, % at 2 µM. actives 0.71% (n = 120,000);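 active means inhibition above the batch mean plus 3 SD, and confirmed as a hit on visual image review, cut at about 43% in these data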;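 further: 0% = TNF-stimulated DMSO wells and 100% = unstimulated control wells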
Starred values were filed as active, the others as inactive; ? = inconclusive; nt = no result shown. Only some compounds are listed: those with a hit (about 1% of all), similar ones and a draw of the others.

SMILES	F-actin modifier	TNFa cytotox	VCAM1 TNFa inh	E-sel TNF inh
CCCSc1nc(C)c(-c2csc(C(C#N)=C3CCCC3)n2)cc1C#N	-4.4	0.0	-14.7	61.9*
CCCCCCCCn1c2c(c(=N)c3ccccc31)CCC2	nt	nt	nt	-27.0
CCCCN1C(=O)C2C3C=CC(C2C1=O)C1C2C(=O)N(CCCC)C(=O)C2C31 (stereo not drawn)	nt	nt	nt	71.8*
O=C(NCc1ccco1)c1ccc(CS(=O)(=O)Cc2ccc(Cl)cc2)o1	-10.1	79.1*	92.8*	nt
Cc1occc1-c1nnc(SCC(=O)N2CCc3ccccc32)o1	-5.1	-2.6	23.3	-38.2
Cc1[nH]n(-c2cccc(Cl)c2)c(=O)c1C=NCC(C)C	nt	nt	nt	0.3
Cc1ccccc1CS(=O)(=O)c1nnc([C@H](CC(C)C)NC(=O)OC(C)(C)C)o1	24.1	-16.8	10.3	98.7*
CCc1nnc(N2C(=O)c3ccc(Oc4ccc([N+](=O)[O-])cc4)cc3C2=O)s1	nt	nt	nt	-15.8
c1ccc(-n2c(-c3ccncc3)nnc2-c2ccco2)cc1	0.7	-38.4	-3.2	-9.8
CCC(C)NS(=O)(=O)c1ccc(OCC(=O)NCc2ccco2)cc1 (stereo not drawn)	-8.0	-0.9	0.9	14.1
CCCn1c(CN2CCN(c3cccc(Cl)c3)CC2)nc2c1c(=O)n(C)c(=O)n2C	-9.8	-20.2	5.0	61.9*
CCCCNC(=O)CSc1cc(=O)n(C)c2ccccc12	30.8*	39.9	0.3	nt
CCn1c2ccccc2c2cc(NC(=O)c3cc(OC)cc(OC)c3)ccc21	nt	nt	nt	32.4
Cn1c(=O)c(=O)n(C)c2cc(S(=O)(=O)N3CCc4ccccc43)ccc21	-11.3	-16.1	19.5	57.2*
CCn1c(SCC(=O)Nc2ccccc2OC)nnc1-c1cnccn1	33.1	-34.2	-2.5	62.0*
CCC(C)(C)n1nnnc1C(c1ccc(OC)c(OC)c1)N1CCN(c2cccc(OC)c2)CC1 (stereo not drawn)	15.4	-21.7	10.0	19.4
COC(=O)c1cc(Br)c(=O)n(Cc2ccncc2)c1	14.5	5.5	8.4	64.0*
COc1ccc(C(=O)NC(=S)NCc2ccc(-c3nc4ccccc4o3)cc2)cc1OC	-5.9	1.7	-8.9	7.7
CCN1CCN(C(=O)c2ccccc2N(Cc2ccccc2)S(=O)(=O)c2ccc(C)cc2)CC1	-13.5	-1.8	30.8	-13.6
CCc1ccc(C(=O)/C=C/c2ccc([N+](=O)[O-])o2)cc1	4.0	-6.1	49.0*	11.6
CC(C)c1ccc(/C=C(\c2nc3ccccc3[nH]2)S(=O)(=O)c2ccccc2)cc1	nt	nt	nt	24.3
COc1ccccc1N1CCN(c2cc(C)nc3nc(C)nn23)CC1	nt	nt	nt	17.8
O=C1Nc2ccc(S(=O)(=O)N3CCOCC3)c3cccc1c23	-10.2	-22.9	89.2*	14.9
CC(C)CCN1CC(C(=O)NCCC2=CCCCC2)CC1=O (stereo not drawn)	67.9*	-17.6	-4.9	-10.0
N#Cc1cc2c(nc1SCC(=O)N1CCCCC1)CCCCC2	-2.1	-17.8	6.6	-27.6
SMILES	F-actin modifier	TNFa cytotox	VCAM1 TNFa inh	E-sel TNF inh
Cc1n[nH]c(C)c1CCNCc1ccc(OCC(O)CN2CCCCC2)cc1 (stereo not drawn)	nt	nt	nt	-22.8
Cc1cc(C(=O)Nc2ncc(C)s2)c2ccccc2n1	nt	nt	nt	-32.5
CC(C)NC(=O)NC(=O)COC(=O)c1cccc(S(=O)(=O)N2CCCCC2)c1	nt	nt	nt	6.1
CCCOc1ccccc1C1CC(=O)Nc2cc3c(cc21)OCCO3 (stereo not drawn)	-21.9	61.6	51.0*	-20.4
CCn1c(SCC(=O)Nc2cc(C)on2)nnc1-c1ccccc1	37.1*	77.9	?	17.4
Cn1c(CCNC(=O)c2ccc(Cl)c(Cl)c2)nnc1SCc1ccc(Cl)c(Cl)c1	-17.0	4.2	3.4	99.8*
CCC(=O)c1ccc(OC(C)C(=O)NC2(C#N)CCCCC2)cc1 (stereo not drawn)	nt	nt	nt	-24.2
Cc1c(C(=O)N2CCN(c3ccccc3F)CC2)sc2ncn(CC(=O)N3CCOCC3)c(=O)c12	88.3*	-9.9	7.8	57.5
COc1ccc2[nH]c(C)c(CCNC(=S)Nc3cc(C)cc(C)c3)c2c1	nt	nt	nt	-10.4
O=[N+]([O-])c1cc2c(cc1/C=N/Nc1nc(Nc3ccccc3)nc(N3CCCCC3)n1)OCO2	7.0	-6.3	-3.6	56.9*
COc1ccc(-c2cnnn2-c2ccc(N)cc2)cc1OC	4.6	-16.7	17.2	13.2
CCNS(=O)(=O)c1c(C)cc(C)c(N(C)S(=O)(=O)c2ccccc2)c1C	nt	nt	nt	-9.6
CCOc1ccccc1C(=O)NCCC(=O)O	100.0*	nt	nt	-19.5
COc1ccc(CCNc2oc(COc3ccccc3F)nc2C#N)cc1	61.9*	-42.3	6.0	nt
Cc1ccc(Cl)cc1NC1=C/C(=N\S(=O)(=O)c2cccs2)c2ccccc2C1=O	8.9	27.7	90.6*	28.9
COc1ccc(-n2nc([N+](=O)[O-])c(=NCc3ccco3)n2O)cc1	nt	nt	nt	-10.9
O=C(NC1CC1)c1ccc(S(=O)(=O)NC2CCCCCC2)cc1	30.3	-13.7	11.3	-14.3
Cc1cc(C)c(NC(=O)CCn2nnc3ccccc32)c(C)c1	nt	nt	nt	-6.9
Cc1csc(NC(=O)CSc2nnc(-c3cccs3)n2C)n1	65.2*	-26.7	12.5	-13.1
CCOC(=O)C1CCCN(C(=O)c2ccc(Cl)c(S(=O)(=O)N3CCCCC3)c2)C1 (stereo not drawn)	nt	nt	nt	-8.3
N=C(N)SCc1nc2ccccc2c(=O)n1-c1ccccc1	nt	nt	nt	61.0*
COc1ccc(Nc2cc(Cl)nc(N)n2)cc1OC	nt	nt	nt	8.2
COc1cc(CN2CCN(Cc3ccc(C)cc3)C(CCO)C2)cc(OC)c1O (stereo not drawn)	nt	nt	nt	-6.9
CCCCCCCCCCn1c2c(c(=N)c3c1CCC3)CCC2	-43.1	14.2	86.6*	nt
CCOC(=O)C(O)(C1C(=O)CC(C)(C)CC1=O)C(F)(F)F (stereo not drawn)	21.2	-8.9	-14.6	-11.4
SMILES	F-actin modifier	TNFa cytotox	VCAM1 TNFa inh	E-sel TNF inh
CCOc1ccc(N2CC(C(=O)Nc3ccc(N4CCOCC4)cc3)CC2=O)cc1 (stereo not drawn)	-21.8	-9.3	-7.7	14.9
CCOC(=O)c1oc2ccccc2c1NC(=O)Cc1cccs1	-45.3	74.8	83.0*	nt
COC(=O)c1cc(Br)c(=O)n(Cc2cccnc2)c1	-14.1	-8.2	8.6	-0.8
Cc1ccc(-c2nc(CSCC(=O)Nc3cc(C)on3)c(C)o2)cc1	-9.1	88.9*	38.3	nt
C/C(=N\N1CCN(c2ccccc2)CC1)c1ccncc1	nt	nt	nt	-13.8
O=C(/C=C/c1ccccc1)Nc1ncn[nH]1	9.6	-7.9	30.6	60.0*
CCCCOC(=O)C1[C@H]2C(=O)N(CCc3ccccc3)C[C@]23C=C[C@H]1O3 (stereo partly drawn)	-10.3	-11.8	17.8	nt
O=C(CSc1ncnc2nc[nH]c12)Nc1ccccc1C(F)(F)F	13.9	-1.0	-5.0	75.8*
CC(C)NC(=O)/C=C/C(=O)O	nt	nt	nt	-9.0
COc1ccccc1N1CCN(S(=O)(=O)c2cc(C)sc2C)CC1	11.5	-18.5	7.5	-12.7
CCCCN(CCCC)S(=O)(=O)c1ccc(NC(=O)c2cccs2)cc1	15.3	2.4	2.5	84.7*
O=C(O)C1C2C=CC(C2)C1C(=O)NCCCc1ccccc1 (stereo not drawn)	nt	nt	nt	68.0*
COc1ccc(OC)c(-c2cc(C(=O)Nc3c(C)nn(Cc4ccc(Cl)cc4)c3C)no2)c1	8.3	7.3	-11.2	nt
Cc1csc(=Nc2ccc(S(=O)(=O)N3CCOCC3)cc2)n1Cc1ccco1	10.2	-16.8	-22.9	nt
Cc1ccc(N2C(SCC(=O)O)=NC(=Nc3cccc(C)c3)C23CCCC3)cc1	nt	nt	nt	-9.7

From PubChem BioAssay
